Bioassay records from PubChem.
NOD2 RIPK2 PPI: NOD2-RIPK2 protein interaction inhibition; O43353; CHO BLA complementation NOD2-RIPK2, CCF4 ratio; inhibition, % at 4.98 µM; 360,000 compounds, 0.38% hits; in the data active = inhibition above about 21%
TLR4 MyD88 comp: TLR4-MyD88 interaction inhibition in cells; O00206+Q99836; HeLa CL3-4 TLR4/MyD88 BLA complementation, FRET ratio; inhibition, % at 8.4 µM; 200,000 compounds, 0.18% hits; AID 861; in the data active = inhibition above about 25%
ABHD5-PLIN5 inh: blocks binding of human ABHD5 to perilipin-5; Q00G26+Q8WTS1; Split G. princeps luciferase complementation, luminescence, 4 h; inhibition, % at 4 µM; 360,000 compounds, 0.78% hits;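 active = inhibition above the mean inhibition across every tested compound plus 3 SD, cut at about 22% in these data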
rCAG RNA binder: molecules binding r(CAG) RNA repeats; inhibition, % at 3 µM; r(CAG) RNA repeat, TO-PRO-1 dye displacement fluorescence; 370,000 compounds, 1.3% hits;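 active = inhibition above the plate cutoff, the mean of all test compounds on that plate plus 3 SD, cut at about 35% in these data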;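 note: higher means more dye released from RNA so lower well fluorescence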
TLR9-MyD88 inh: inhibitors of human TLR9-MyD88 binding; Q9NR96+Q99836; CHO BLA complementation TLR9-MyD88, CCF4 FRET ratio; inhibition, % at 4.98 µM; 340,000 compounds, 0.21% hits; AID 504734;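 active = inhibition above the mean over all tested compounds plus 3 SD, cut at about 21% in these data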
PRMT1 inh: PRMT1 (human) inhibition, primary screen; inhibition, % at 2.79 µM; recombinant PRMT1, activity-based probe fluorescence polarization; Q99873; 370,000 compounds, 1.3% hits;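 active = inhibition above about 21% made by adding two undisclosed values, limit read from the data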
TLR4-MyD88 conf: TLR4-MyD88 interaction inhibition confirmed; shares compounds with TLR4 MyD88 comp; HeLa CL3-4 BLA complementation, CCF4 FRET ratio; inhibition, % at 8.4 µM; 350 compounds, 50% hits; AID 941;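 active = mean inhibition across three repeat runs above about 25% carried over from the earlier screen, limit read from the data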
BLA inh HeLa: counter-screen for TLR4-MyD88 inhibitors: beta-lactamase reporter inhibitors | shares compounds with TLR4 MyD88 comp | inhibition, % at 8.4 µM | HeLa BLA reporter, CCF4 FRET ratio | 350 compounds, 63% hits;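 active = mean inhibition over three repeats above about 26% taken from the earlier screen, limit read from the data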;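 note: HeLa cells stably expressing beta-lactamase reporter as counterscreen for TLR4-MyD88 inhibitors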
A number is an active result; - = inactive; . = no result given. Sampled rows, rich in hits. Any-hit rate of the full collection: about 3.3%.

SMILES	NOD2 RIPK2 PPI	TLR4 MyD88 comp	ABHD5-PLIN5 inh	rCAG RNA binder	TLR9-MyD88 inh	PRMT1 inh	TLR4-MyD88 conf	BLA inh HeLa
CCOc1cc(/C=C2\N=C(SCC)SC2=O)cc([N+](=O)[O-])c1OC(C)=O	-	-	-	-	-	-	.	.
O=C(/C=C/c1ccccc1Br)c1ccc2c(c1)OCO2	-	.	-	-	-	-	.	.
O=C(CCl)c1ccc2c(c1)CCN2C(=O)C1CCCCC1	-	27	-	-	-	-	32	-
CC(C)OC(=O)N(C)C[C@H]1OCc2cnnn2CCCC(=O)N([C@H](C)CO)C[C@H]1C	-	.	-	-	-	-	.	.
O=C(CSc1nc2scc(-c3ccco3)c2c(=O)n1-c1ccccc1)N1CCOCC1	-	30	-	-	-	-	-	-
CCOC(=O)C1CCCN(c2cc(C)nc3cc(-c4ccc(Cl)cc4)nn23)C1 (configuration not stated)	-	-	-	-	-	-	.	.
c1cc2c(cc1C1CCCCC1)c1c3n2CCN=C3CCC1	-	27	-	-	-	-	-	41
O=C(O)c1ccc(-n2ncc3c2/C(=C/c2cccc([N+](=O)[O-])c2)CC3)cc1	-	.	-	-	-	-	.	.
COc1ccc(/C=C2\CC/C(=C\c3ccc(OC)cc3OC)C2=O)c(OC)c1	-	32	-	-	-	-	-	47
Cc1cc2c(cc1C)-c1nnnn1C(N1CCCC1)C(=O)N2 (configuration not stated)	-	.	-	-	.	-	.	.
CCCCCn1nc(-c2ccccc2)c2nc3ccccc3nc21	-	44	-	-	-	-	52	63
Cc1cccc(N2C(=O)/C(=C\c3ccc(C(=O)O)cc3)c3ccccc3C2=O)c1	-	45	-	-	-	-	32	35
O=C(NCc1ccco1)c1ccccc1F	-	26	-	-	-	-	-	-
CCCCc1nc(C(N)=O)c2[nH]c(=O)n(-c3ccc(OCC)cc3)c2n1	-	.	-	.	-	.	.	.
COc1cc(/C=C(/C#N)c2nc3ccccc3[nH]2)ccc1OCC(=O)Nc1ccccc1C(C)C	-	77	-	-	-	-	80	113
O=S1(=O)C=C(Sc2nc3ccccc3s2)c2ccccc21	.	26	.	.	.	.	-	-
CCN(CC)c1ccc2cc(-c3nc4ccccc4[nH]3)c(=O)oc2c1	45	40	-	.	37	.	64	78
CC(=O)Oc1cccc(N2C(=O)c3ccc(C(=O)O)cc3C2=O)c1	-	-	-	-	-	-	.	.
COc1cc(OC)cc(C(=O)NC(=S)Nc2ccc(Cl)c(C(=O)O)c2)c1	-	-	-	-	-	-	.	.
Cc1ccc2nc(Cl)c(/C=N/Nc3nc(C)cc(C)n3)c(=O)n2c1	-	33	-	-	-	-	-	28
CC(C)(C)c1cc(NC(=O)c2cccnc2)no1	-	27	-	-	-	-	-	-
O=C(COC(=O)C1CCCCC1)Nc1ccc(S(=O)(=O)N2CCOCC2)cc1	-	-	-	-	-	-	.	.
COC(=O)[C@]12CCCCC=C1N(Cc1cccc3ccccc13)C(=O)[C@H](CC(=O)NCCCN1CCCC1=O)C2	-	.	-	-	.	-	.	.
O=C(O)c1cccc(NC(=S)NC(=O)c2ccc(-c3ccccc3)cc2)c1	-	-	-	-	-	-	.	.
CC(C)CNC(=O)c1ccc(NC(=O)c2cccs2)cc1	-	-	-	-	-	-	.	.
SMILES	NOD2 RIPK2 PPI	TLR4 MyD88 comp	ABHD5-PLIN5 inh	rCAG RNA binder	TLR9-MyD88 inh	PRMT1 inh	TLR4-MyD88 conf	BLA inh HeLa
Cc1ncccc1C(=O)N1CCCC(CNC(=O)C2(c3ccc(Cl)cc3)CC2)C1 (configuration not stated)	-	-	-	-	-	-	.	.
COc1ccc(N/C=C2\CCOC2=O)cc1	-	26	-	-	-	-	-	-
Cc1ccc(NC(=O)CSc2nc(O)cc(=O)n2C)cc1	-	-	-	-	-	-	.	.
O=C1NC(=O)C2C3C=CC(C12)C1C(=O)NC(=O)C31 (configuration not stated)	.	.	.	-	.	-	.	.
CCn1c(C)c(P(=O)(N2CCOCC2)N2CCOCC2)c2ccccc21	-	-	-	-	-	-	.	.
CC(C)N(c1ccccc1)c1ccc(NC(=O)COC(=O)CCN2C(=O)c3cccc([N+](=O)[O-])c3C2=O)cc1	-	25	-	-	-	-	-	-
